# Pf growth 48h: inhibits P. falciparum growth in the first generation, 48 h; P. falciparum luciferase growth in erythrocytes, 48 h; Potency, µM (series often up to 28.7 µM), for the others: at the highest dose activity change, negative = inhibition, usual class: inhibitors; 310,000 tested, 5.9% active; further: potency means the concentration at half of the fitted maximal effect; on the % scale 0 is the no-effect control and ±100 the full control effect
#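 First compound was added to culture medium, then infected red cells at 0.1% parasitemia and 2% hematocrit (final). After incubation at 37 C under 5% CO2, luciferase detection reagent was dispensed and light output recorded.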
# SARS PLpro yeast: blocks SARS-CoV papain-like protease in a yeast assay; S. cerevisiae expressing SARS-CoV PLpro, growth rescue; Potency, µM (titrated, usually from 32.9 µM), inactives show at the top dose activity, positive = growth rescue, usual class: activators; 330,000 tested, 0.19% active; calls by dose curve; further: potency means the concentration at half of the fitted maximal effect; 0% is about no effect; nearly all actives have a fitted effect of over 55% in size
# Pf growth 96h: P. falciparum growth inhibition at 96 hours; 320,000 tested, 6.9% active; Potency, µM (top dose mostly 28.7 µM), inactives show at the highest dose activity change, negative = inhibition, usual class: inhibitors; AID 504834; P. falciparum luciferase reporter growth, 96 h; further: potency means the concentration at half of the fitted maximal effect; on the % scale 0 is the no-effect control and ±100 the full control effect
#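 Infected RBCs, 2% Hct / 0.05% parasitemia final; luciferase-reporter P. falciparum; cpd 96 h, 37 C, 5% CO2; luciferase detection reagent; luminescence.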
# HCV inhibitor: HCV inhibition. Huh7.5.1 HCVcc-Cre infection, luciferase reporter, 44 h. Potency, µM (titrated, usually from 41.8 µM), without a hit: at the highest dose activity change, negative = inhibition, actives largely listed as inhibitors. 340,000 tested, 3.4% active. AID 651820; further: potency means the concentration at half of the fitted maximal effect; on the % scale 0 is the no-effect control and ±100 the full control effect
#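 HCVcc-Cre virus at an moi near 0.5 was added right after compound to cells cultured 4 h from seeding (1,000 cells/well). Luciferase activity was determined 44 h later, 15 min after substrate addition at RT.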
# HCMV inh: inhibitors of human cytomegalovirus; 410,000 tested, 4.5% active; HFF cells, HCMV-luciferase reporter, 72 h; active compounds read low; activity change, negative = inhibition, % at 57.5 µM; AID 1259415; in the data active means activity change below about -60%; inconclusive means no clear call, values can overlap the other calls; inactive means above about -39%; further: on the % scale 0 is the no-effect control and ±100 the full control effect
#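 Two compound doses tested in HFFs infected with HCMV-luciferase, MOI 1 PFU/cell, 72 h at 37C. Lysate luminescence read with OneGlo; data normalized against buffer-only and 10uM Salinomycin inhibitor controls.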
# Sm TGR inh: inhibitors of Schistosoma mansoni thioredoxin glutathione reductase. purified TGR, DTNB reduction, TNB absorbance 405 nm. Q962Y6. 360,000 tested, 3% active. Potency, µM (series often up to 114 µM), for inactives: at the highest dose activity change, negative = inhibition, actives largely listed as inhibitors. AID 485364; further: potency means the concentration at half of the fitted maximal effect; on the % scale 0 is the no-effect control and ±100 the full control effect; nearly all actives have a fitted effect of over 60% in size
#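 TGR 20 nM + NADPH 100 uM (dispensed conc.), cpd preinc 15 min RT; start with NADPH (500 uM addition) then DTNB (15 mM addition). Kinetic TNB absorbance, 405 nm filter. Four-parameter Hill fit across titration.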
# Numbers without * were called inactive; u = inconclusive; x = no result given; [ ] = dose if it differs, or a comment. In the library only some 15% were active in any assay of this set; here they are far more common. Unless noted, the call rests on the fitted dose curve; in most records, active means well fitted curve in the direction sought with a large enough effect; inconclusive means small, poorly fitted or top-dose-only effect, or another doubt; inactive means no such curve, though single readings can be large; an effect the other way counts as inactive or inconclusive.
SMILES,Pf growth 48h,SARS PLpro yeast,Pf growth 96h,HCV inhibitor,HCMV inh,Sm TGR inh
COc1ccccc1NC(=O)c1oc2ccccc2c1NC(=O)c1cccc(OC)c1OC,x,x,x,x,0.6,1.5%
COC(=O)c1ccc2nc(-c3ccccc3)c(Cc3ccc(C)cc3)n2c1,x,x,x,x,10.9,x
CCSc1nc(-c2ccco2)ccc1C#N,-1.6%,3.5%,x,u,56.9,11.2µM*
Cc1ccc(S(=O)(=O)NC2c3cccc4cccc(c34)C2Sc2nc(C)cc(C)n2)cc1 (configuration not stated),10.4µM*,30.0%,8.28µM*,u,1.4,-7.5%
O=S(=O)(c1ccc(NC(=S)Nc2ccc3c(c2)OCO3)cc1)N1CCOCC1,26.0%,-20.9%,17.4%,10.2%,u,u
Cc1cc(NC(=O)CSc2nc(Cc3ccccc3)c(C)[nH]2)no1,-19.9%,0.0%,136.4%,u,4.1,35.5µM*
COCCN(C)c1ccc2c(-c3ccccc3OC)noc2n1,x,x,x,x,31.6,x
Cc1ccc(C(=O)O)cc1NC(=O)C1CCCN1S(=O)(=O)c1cccc2nsnc12 (configuration not stated),x,4.2%,16.5µM*,12.7%,8.6,2.4%
O=C(CNc1ccc(Cl)cc1)c1ccc(Br)cc1,u,2.2%,u,-11.8%,23.4,-2.8%
CC1CCCC(C)N1C(=O)COC(=O)c1cncc(Br)c1 (configuration not stated),x,0.4%,x,1.4%,-8.5,x
Cc1cc(C)c(OCC(=O)N2CC=C(c3ccccc3)CC2)c(C)c1,-6.2%,-8.6%,0.6%,-28.7%,-66.7*,1.3%
CCOc1ncccc1C(=O)NCCc1c[nH]c2ccccc12,-16.7%,-0.5%,-11.2%,-1.9%,-66.5*,8.3%
N=c1ccn(Cc2ccc(F)cc2)cc1,u,-0.3%,u,3.98µM*,u,11.6%
CC(c1ccccc1)n1cncc1C(=O)O (configuration not stated),4.1%,9.4%,1.47µM*,15.1%,-0.2,5.6%
CN(C)/C=C/c1c([N+](=O)[O-])c2ccc(O)cc2n1-c1ccccc1,u,2.8%,10.4µM*,u,-31.4,u
O=C(CSc1nnc(NC(=O)c2cccc(Cl)c2)s1)NCC1CCCO1 (configuration not stated),22.4%,-2.2%,-5.9%,-6.7%,2.8,-21.7%
Cc1cccc(C)c1NC(=O)N1CCC(C(=O)c2ccc(F)cc2)CC1,-9.3%,-0.9%,-6.8%,7.5%,34.8,-3.4%
Cc1ccc(CNC(=O)c2ccc(Cn3nc(C)c(Cl)c3C)o2)cc1,9.6%,-40.1%,-5.8%,13.3%,-14.3,25.1µM*
CCOC(=O)[C@]12CCCC=C1N(Cc1ccccc1)C(=O)[C@H](CC(=O)N1CCN(C(=O)C3CC3)CC1)C2,x,x,x,x,20.9,x
N#Cc1c(Nc2ccccc2)[n+]([O-])c2ccc(Cl)cc2[n+]1[O-],x,x,x,2.82µM*,u,x
CCOc1ccc(CCNC(=O)COC(=O)c2nc(Cl)ccc2Cl)cc1OCC,u,-0.1%,u,-27.5%,-25.5,-6.3%
COc1cccc(C2c3c(-c4ccccc4O)n[nH]c3C(=O)N2Cc2cccnc2)c1 (configuration not stated),x,x,x,x,11.6,-0.9%
Clc1ccc2c(c1)-c1nnc(Br)n1-c1ccccc1S2,10.4µM*,-10.6%,u,-13.3%,-17.0,-2.8%
Cc1cc(C(F)F)nn1CC(=O)NCc1ccco1,9.7%,1.3%,46.5%,13.1%,-3.2,-11.2%
Cc1ccccc1N(CC(=O)NCC1CCCO1)C(=O)CCC(=O)Nc1nccs1 (configuration not stated),5.2%,3.1%,0.0%,-0.6%,-1.3,-6.3%
SMILES,Pf growth 48h,SARS PLpro yeast,Pf growth 96h,HCV inhibitor,HCMV inh,Sm TGR inh
COc1cc2c(cc1NC(=O)CN(C)Cc1nc3ccccc3c(=O)[nH]1)oc1ccccc12,5.22µM*,-2.2%,u,u,-14.5,-5.8%
CC(=O)N1CCN(c2ccccc2NC(=O)COc2cc(C)ccc2C(C)C)CC1,u,-4.7%,x,u,u,-10.6%
Cc1ccc(Cl)cc1N1CCN(CC(=O)Nc2ccc(CN3CCCCC3)cc2)CC1,u,-17.5%,u,8.91µM*,-35.9,6.3%
Cc1cc(OCCCn2c(CCNC(=O)C3CCCCC3)nc3ccccc32)ccc1Cl,x,x,x,x,-73.2*,-4.9%
CC(=O)CC1c2ccccc2C=C(c2ccsc2)N1c1ccc(-c2cccs2)cc1 (configuration not stated),x,x,x,x,-77.8*,x
CN(C)CC(NC(=O)c1cccc(S(=O)(=O)Nc2ccc3c(c2)OCO3)c1)c1ccccc1 (configuration not stated),u,-7.2%[6.58 µM],4.15µM*,-0.9%,0.0,u
CNC(=O)c1cccn(Cc2cccc(C(F)(F)F)c2)c1=O,1.5%,-1.0%,-17.2%,-24.9%,42.7,1.1%
Cc1ccc(N(CC(=O)N2CCOCC2)S(C)(=O)=O)cc1Cl,4.5%,-4.6%,u,18.5%,37.5,-2.8%
COc1cc(NC(=O)c2cc(-c3cccc(Cl)c3)on2)c(OC)cc1Cl,x,x,x,x,42.6,7.4%
COc1cc2[nH]c3c(N4CCN(c5ccc(Cl)cc5)CC4)ncnc3c2cc1OC,4.15µM*,-6.6%,u,u,u,-9.9%
CCC(=O)N1CCN(c2cc3c(cc2F)c(=O)c(C(=O)O)cn3CC)CC1,x,x,x,7.4%,74.1,x
CC(=O)C1=C(C)NC(SCC(=O)c2ccc(Cl)cc2Cl)=C(C#N)C1c1ccco1 (configuration not stated),u,-1.5%,u,2.51µM*,-67.9*,0.0%
C[C@H](CO)N1C[C@H](C)[C@@H](CN(C)Cc2ccc(C(=O)O)cc2)OCCCC[C@H](C)Oc2ccc(NC(=O)CCC(F)(F)F)cc2C1=O,x,x,x,x,15.1,x
C/C=C/C=C\C(=O)Nc1cccc(C2=NOC3(C2)C[C@@H](C(N)=O)N(C(=O)c2cc([N+](=O)[O-])cc([N+](=O)[O-])c2)C3)c1 (some centres not stated),u,5.2%,-92.4%,u,u,3.55µM*
O=C1NC(=O)C2(CCc3ccccc32)N1 (configuration not stated),13.8%,1.2%,-15.1%,18.4%,-0.4,2.8%
Cc1cc(NS(=O)(=O)c2ccc(NC(=O)COc3c(C)cc(Br)cc3C)cc2)no1,-6.8%,10.4%,9.28µM*,7.4%,23.3,16.8%
Cc1ccc2nc(N3CCN(c4ccccc4F)CC3)c(C=O)c(=O)n2c1,31.6%,0.1%,5.7%,4.0%,-5.2,u
COc1ccc(NC(=O)CSc2nc3c(c(=O)n2-c2ccc(F)cc2)SCC3)cc1,-22.2%,-0.4%,10.4µM*,4.5%,-8.5,1.5%
COC(=O)c1cc2ccsc2n1Cc1cccc(F)c1,-0.7%,-26.3%,u,-9.7%,35.8,0.2%
Cc1nn(-c2cccc(Cl)c2)c2nc(-c3ccco3)cc(C(=O)O)c12,x,15.3%,u,6.5%,2.5,15.8µM*
CC(=O)c1c(C)nc(-c2ccccc2)nc1NC(=O)C(C)C,x,12.4%,x,17.3%,-27.5,-33.9%
CCN1C=C(C(=O)OC)C(c2cccc(C)c2)C(C(=O)OC)=C1,x,5.3%,11.7µM*,-3.7%,-21.7,-21.4%[11.4 µM]
O=C(CC1C(=O)OCC2CCCCN21)Nc1ccccc1C(F)(F)F (configuration not stated),11.9%,1.5%,-52.1%,12.6%,39.7,u
O=C(OC[C@@H](O)CO)c1ccccc1Nc1ccnc2cc(Cl)ccc12,u,x,1.61µM*,x,x,x
